Among the data in PubChem BioAssay (Tox21) are outcome and activity, negative = cytotoxic values, retold here.

Inconclusive results are not listed. A number with no mark means an inactive call. Activity calls are given as the source filed them. The call rests on the fitted dose curve.
On the % scale 0 is the no-effect control and ±100 the full control effect.

The nature of this test: qHTS assay to identify small molecule agonists of the NFkB signaling pathway - cell viability counter screen (AID 1159515). Further: nearly all actives have a fitted effect of over 55% in size. To be noted: NFkB-bla ME-180 viability, CellTiter-Glo luminescence, 5 h; series mostly up to 61 µM. The source says: National Center for Advancing Translational Sciences [NCATS]
NIH Chemical Genomics Center [NCGC]
U.S. Environmental Protection Agency [EPA]
National Institutes of Environmental Health Sciences [NIEHS]
National Toxicology Program [NTP]
U.S. Food and Drug Administration [FDA]
Transcription factors and their stimulated target gene expression play pivotal roles across many cellular processes including responses to environmental stimuli. Proper regulation of associated pathways is critical to maintain cell health and function. Constitutive activation of transcription factor pathways has been implicated in tumors as it may block cellular functions such as apoptosis and lead to invasion and metastasis. One important transcription factor that stimulates gene expression in response to cytokines, UV radiation, and other stimuli is nuclear factor-kappa B (NFkB). To measure activation of the NFkB pathway, the CellSensor NFkB-bla ME-180 cell line (Life Technologies, Carlsbad, CA) that stably expresses beta-lactamase reporter gene under the regulation of a NF-kB response element was used. This assay allows measurement of the NFkB pathway activity induced by compounds in a ME-180 cell line. This system quantitates NF-kB activity using a FRET-based assay system where beta-lactamase expression disrupts FRET, allowing for fluorescent measurement of activity. This cell line has been used to screen the Tox21 10K compound library and to identify compounds that induce the NFkB pathway activity. The cytotoxicity of the Tox21 compound library against the NFkB-bla ME-180 cell line was tested in parallel by measuring cell viability using the CellTiter-Glo assay in the same wells.
Tox21 Assay Protocol Summary:
NFkB-bla ME-180 cells were dispensed at 2,000 cells/6 uL of assay medium per well into black wall/clear-bottom 1536-well plates using a Multidrop Combi (ThermoFisher Scientific, Waltham, MA) dispenser. After the assay plates were incubated at 37 C and 5% CO2 for an overnight, 23 nL of compounds dissolved in DMSO, positive controls or DMSO only was transferred to the assay plate by a Pintool station (Kalypsys, San Diego, CA). The assay plates were incubated at 37 C and 5% CO2 for 5 hr. One uL of LiveBLAzer B/G FRET substrate (Life Technologies) was added using a Flying Reagent Dispenser (Aurora Discovery, San Diego, CA) and the plates were incubated at room temperature for 1.5 hr. Fluorescence intensity (405 nm excitation, 460 nm and 530 nm emissions) was measured using an Envision plate reader (PerkinElmer, Shelton, CT). For cytotoxicity, 3 ul/well of CellTiter-Glo reagent was added into the assay plates using an FRD. After 30 min incubation at room temperature, the luminescence intensity was measured using a ViewLux plate reader (PerkinElmer).
(In general: Quantitative high-throughput screening tests each substance at several concentrations.)
With `O=C(NC1CCN(CCc2c[nH]c3ccccc23)CC1)c1ccccc1`, the outcome was inactive.

Turning to `Sc1nc(S)nc(S)n1`, the molecule was called inactive.

In the case of `C/C=C1\[C@H]2C=C(C)C[C@]1(N)c1ccc(=O)[nH]c1C2`, the molecule was classed as inactive.

For the molecule `O=C(O)c1ccc2cc(O)ccc2c1`, the molecule was classed as inactive.

Take `N#C[C@@H]1CC(F)(F)CN1C(=O)CNC1CC2CCC(C1)N2c1ncccn1` (stereo not given in full): the result was inactive.

`CC(C)=CCC/C(C)=C/C=N/O`: the outcome was inactive.

On to `C=CC(C)(O)CC/C=C(/C)CCC=C(C)C` (stereo not given), for which the call was inactive.

Regarding `C[Si](C)(C)O[Si](C)(C)O[Si](C)(C)C`, the molecule was classed as inactive.

Consider `CCCCOC(=O)CC#N`, for which the result was inactive.

In the case of `CCn1nc(Cc2ccccc2)cc1C1CCN(C[C@H]2C[C@H](N(C)[C@@H](C(=O)O)C(C)C)C[C@@H]2c2cccc(F)c2)CC1`, the molecule was classed as inactive.

With `FC1(F)C(F)(F)C(F)(F)C2(F)C(F)(C1(F)F)C(F)(F)C(F)(F)C1(F)C(F)(F)C(F)(F)C(F)(F)C(F)(F)C12F` (stereo not given), the call was inactive.

As for `C[C@@H](O)[C@H]1C(=O)N2C(C(=O)O)=C(S[C@@H]3CN[C@H](CNS(N)(=O)=O)C3)[C@H](C)[C@H]12`, the outcome was inactive.

As for `CC(CC(C#N)(c1ccccc1)C(C)C)N(C)C` (stereo not given), the result was inactive.

On to `CCCc1ccc(OC)cc1`, for which the outcome was inactive.

Take `CCOc1cc(OCC)c(C(C)=O)cc1OCC`: the result was inactive.

Consider `COc1ccc(C(=O)c2ccc(C)cc2)c(O)c1`, for which the molecule was classed as inactive.

Regarding `CO[C@@H]1[C@@H](O[C@@H]2O[C@H](C)[C@@H](O[C@H]3C[C@@](C)(O)[C@@H](O)[C@H](C)O3)[C@H](N(C)C)[C@H]2O)[C@@H](CC=O)C[C@@H](C)[C@@H](O[C@@H]2CC[C@H](N(C)C)[C@@H](C)O2)/C=C/C=C/C[C@@H](C)OC(=O)C[C@H]1OC(C)=O`, the molecule was called inactive.

With `C=CC(=O)NC(C)(C)C`, the molecule was classed as inactive.

Take `Nc1ccc(F)cc1F`: the molecule was classed as inactive.

As to `Cc1ccc(NC(=O)c2ccc(CN3CCN(C)CC3)cc2)cc1Nc1nccc(-c2cccnc2)n1`, the outcome was inactive.

With `CC(CCl)OC(C)CCl` (stereo not given), the call was inactive.

With `CCC(C)C1N=C(C)C(C)S1` (stereo not given), the outcome was inactive.

As for `CC(C)CCCCCCCOC(=O)c1ccc(C(=O)OCCCCCCCC(C)C)c(C(=O)OCCCCCCCC(C)C)c1`, the outcome was inactive.

As for `Clc1ccccc1-c1nc(-c2ccncc2)no1`, the molecule was classed as inactive.

In the case of `CCC(=O)O[C@]1(C(=O)COC)[C@@H](C)C[C@H]2[C@@H]3CCC4=CC(=O)C=C[C@]4(C)C3(F)[C@@H](O)C[C@@]21C` (stereo not given in full), the result was inactive.

Take `N#CCCCC(C#N)CCC#N` (stereo not given): the outcome was inactive.

For `CCc1ccc(C(=O)C(C)CN2CCCCC2)cc1` (stereo not given), the outcome was inactive.

With `CCCCCCCCCCCCCCCCCCCl`, the activity, negative = cytotoxic is -1.14% [at 6.95 µM].

For `CC(C)NC(=O)c1ccccc1N`, the molecule was called inactive.

Regarding `C=CCCC`, the result was inactive.

Consider `COc1cccc([C@H](O)C2CCN(CCc3ccc(F)cc3)CC2)c1OC`, for which the call was inactive.

As for `Oc1ccc(CCNCCCCCCNCCc2ccccc2)cc1O`, the result was inactive.

Consider `CCC(=O)O[C@@H]1C[C@H]2CC[C@]1(C)C2(C)C`, for which the outcome was inactive.

With `O=C(O)c1cccnc1Nc1cccc(C(F)(F)F)c1`, the call was inactive.

Take `Cc1cc(C)n(CO)n1`: the call was inactive.

Turning to `COc1ccc(CN(CCN(C)C)c2ncccn2)cc1`, the call was inactive.

Regarding `NC(=O)c1ccccc1C(N)=O`, the result was inactive.

Consider `CCOc1ccccc1O`, for which the molecule was classed as inactive.

With `CCCC(=O)OCc1ccccc1`, the call was inactive.

`CCCCCCCCCCCC(=O)OCC`: the molecule was called inactive.
